Results: PubChem BioAssay (Tox21)
Records with an inconclusive call do not appear. Active and inactive are the calls of the source. The call rests on the fitted dose curve; in most records, active means well fitted inhibition curve with a large enough effect in the repeat runs; inconclusive means weak or mixed curves; inactive means no such curve, though single readings can be large or run the other way.

The compounds below were run against Cytochrome P450 2D6 (Homo sapiens) (UniProt P10635) (assay: Cytochrome P450 Family 2 Subfamily D Member 6 (CYP2D6) small molecule antagonists: luciferase reporter qHTS assay (AID 1671196; further: nearly all actives have a fitted effect of over 50% in size)). Conditions: P450-Glo CYP2D6 enzyme assay, luciferin luminescence, 1 h; series mostly up to 115 µM; activity change, negative = inhibition: at the top concentration.
Outline: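 Room-temperature luminescent CYP2D6 activity assay: compound preincubated 10 min with enzyme–substrate mix, NADPH-initiated reaction 1 h, detection reagent 20 min before reading.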
On the % scale 0 is the no-effect control and ±100 the full control effect; potency means the concentration at half of the fitted maximal effect.

Cytochrome P450 2D6 (Homo sapiens), sequence (P10635 whole entry, looked up): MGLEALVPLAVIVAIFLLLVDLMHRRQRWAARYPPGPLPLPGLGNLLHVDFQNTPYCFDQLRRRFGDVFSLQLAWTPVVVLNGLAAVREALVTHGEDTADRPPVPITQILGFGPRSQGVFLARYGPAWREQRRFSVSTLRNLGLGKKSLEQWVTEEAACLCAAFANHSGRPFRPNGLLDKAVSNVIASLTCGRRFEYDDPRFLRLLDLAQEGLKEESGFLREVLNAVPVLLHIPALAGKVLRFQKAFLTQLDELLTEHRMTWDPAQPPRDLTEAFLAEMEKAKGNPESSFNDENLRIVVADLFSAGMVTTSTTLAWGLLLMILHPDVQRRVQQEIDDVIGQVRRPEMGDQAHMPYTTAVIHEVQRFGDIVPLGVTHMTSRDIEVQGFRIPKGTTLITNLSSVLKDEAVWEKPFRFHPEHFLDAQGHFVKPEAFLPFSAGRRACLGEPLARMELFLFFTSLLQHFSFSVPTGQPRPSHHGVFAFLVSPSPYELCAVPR

Row | SMILES | Potency | activity change, negative = inhibition
1 | CCOc1ccc([N+](=O)[O-])cc1 | 80.9 µM (active) | 
2 | CCCCCCCCOC(=O)c1cc(O)c(O)c(O)c1 | 11.2 µM (active) | 
3 | c1ccc(C[P+](c2ccccc2)(c2ccccc2)c2ccccc2)cc1 | 0.252 µM (active) | 
4 | C=CCc1cc(S(=O)(=O)c2ccc(O)c(CC=C)c2)ccc1O | 6.33 µM (active) | 
5 | c1ccc2cc3c4ccccc4c4ccccc4c3cc2c1 |  | -16.3% (inactive)
6 | O=C(Cl)c1ccc(Cl)cc1Cl |  | -24.5% (inactive)
7 | c1ccc(-c2ccc(C(c3ccccc3)n3ccnc3)cc2)cc1 (stereo not drawn) | 1.55 µM (active) | 
8 | CN[C@H]1CC[C@@H](c2ccc(Cl)c(Cl)c2)c2ccc(S(N)(=O)=O)cc21 | 1.42 µM (active) | 
9 | N#Cc1nc(Cl)c(Cl)c(Cl)c1Cl |  | -31.4% (inactive)
10 | c1ccc(-c2ccccc2-c2ccccc2)cc1 |  | -10.2% (inactive)
11 | CCCCCCCCCC[N+](C)(CCCCCCCCCC)CCC[Si](OC)(OC)OC | 3.17 µM (active) | 
12 | NCc1cccc(C2CCN(C(=O)c3ccc(C#Cc4ccccc4F)o3)CC2)c1 | 20 µM (active) | 
13 | CN1CCN(c2ccccc2/C=C2\SCCN(c3ccc(Cl)c(Cl)c3)C2=O)CC1 | 7.1 µM (active) | 

What follows are compounds tested against Cytochrome P450 2C19 (Homo sapiens) (UniProt P33261) (assay: Cytochrome P450 Family 2 Subfamily C Member 19 (CYP2C19) small molecule antagonists: luciferase reporter qHTS assay (AID 1671197; further: nearly all actives have a fitted effect of over 65% in size)). Conditions: P450-Glo CYP2C19 enzyme, luciferin luminescence, 1 h; series mostly up to 115 µM; activity change, negative = inhibition: at the top concentration.
Outline: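 Relative luminescence units recorded 20 min after the detection reagent stopped a 1 h, 37C CYP2C19 reaction on proluciferin substrate, which was started by NADPH regeneration following 10 min room-temperature compound preincubation; ketoconazole positive control.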

Cytochrome P450 2C19 (Homo sapiens), sequence (P33261 whole entry, looked up): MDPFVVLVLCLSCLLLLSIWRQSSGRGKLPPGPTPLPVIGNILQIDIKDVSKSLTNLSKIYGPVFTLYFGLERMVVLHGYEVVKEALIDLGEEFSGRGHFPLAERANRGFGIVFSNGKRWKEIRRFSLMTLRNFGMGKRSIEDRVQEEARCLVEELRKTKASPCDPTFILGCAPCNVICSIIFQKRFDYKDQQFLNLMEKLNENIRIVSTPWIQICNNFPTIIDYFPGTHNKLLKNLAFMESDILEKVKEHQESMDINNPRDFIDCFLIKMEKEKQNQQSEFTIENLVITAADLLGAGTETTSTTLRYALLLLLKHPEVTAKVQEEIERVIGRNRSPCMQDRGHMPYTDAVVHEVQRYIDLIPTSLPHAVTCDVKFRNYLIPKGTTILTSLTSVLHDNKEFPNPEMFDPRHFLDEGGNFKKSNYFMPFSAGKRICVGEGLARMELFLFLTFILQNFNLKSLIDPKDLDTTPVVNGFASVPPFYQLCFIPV

Row | SMILES | Potency | activity change, negative = inhibition
14 | CC1=C(/C=C/C(C)=C/C=C/C(C)=C\C(=O)O)C(C)(C)CCC1 | 40 µM (active) | 
15 | C=CCc1cc(S(=O)(=O)c2ccc(O)c(CC=C)c2)ccc1O | 2.24 µM (active) | 
16 | O=C(Nc1ccccc1)c1cc(Cl)ccc1O | 35.6 µM (active) | 
17 | O=C(NCc1ncc(C(F)(F)F)cc1Cl)c1c(Cl)cccc1Cl | 20 µM (active) | 
18 | CCCCCCCC/C=C\CCCCCCCC(=O)N(CCO)CCO | 19.9 µM (active) | 
19 | c1ccc(-c2ccccc2-c2ccccc2)cc1 | 20 µM (active) | 
20 | CCCCCCCCCC[N+](C)(CCCCCCCCCC)CCC[Si](OC)(OC)OC | 50.2 µM (active) | 
21 | O=C1CCC/C=C\CCCCCCCCCC1 |  | -1.22% (inactive)
22 | NCc1cccc(C2CCN(C(=O)c3ccc(C#Cc4ccccc4F)o3)CC2)c1 | 2 µM (active) | 

Each compound was assayed against Cytochrome P450 2C9 (Homo sapiens) (UniProt P11712) (assay: Cytochrome P450 Family 2 Subfamily C Member 9 (CYP2C9) small molecule antagonists: luciferase reporter qHTS assay (AID 1671198; further: nearly all actives have a fitted effect of over 50% in size)). Conditions: P450-Glo CYP2C9 enzyme assay, luciferin luminescence; series mostly up to 115 µM; activity change, negative = inhibition: at the top concentration.
Outline: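 CYP2C9 activity was measured with a P450-Glo proluciferin substrate. Enzyme–substrate mix was held with compound for 10 min at room temperature, then NADPH regeneration solution was added for 1 h at 37C. Luciferin product was read as luminescence.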

Cytochrome P450 2C9 (Homo sapiens), sequence (P11712 whole entry, looked up): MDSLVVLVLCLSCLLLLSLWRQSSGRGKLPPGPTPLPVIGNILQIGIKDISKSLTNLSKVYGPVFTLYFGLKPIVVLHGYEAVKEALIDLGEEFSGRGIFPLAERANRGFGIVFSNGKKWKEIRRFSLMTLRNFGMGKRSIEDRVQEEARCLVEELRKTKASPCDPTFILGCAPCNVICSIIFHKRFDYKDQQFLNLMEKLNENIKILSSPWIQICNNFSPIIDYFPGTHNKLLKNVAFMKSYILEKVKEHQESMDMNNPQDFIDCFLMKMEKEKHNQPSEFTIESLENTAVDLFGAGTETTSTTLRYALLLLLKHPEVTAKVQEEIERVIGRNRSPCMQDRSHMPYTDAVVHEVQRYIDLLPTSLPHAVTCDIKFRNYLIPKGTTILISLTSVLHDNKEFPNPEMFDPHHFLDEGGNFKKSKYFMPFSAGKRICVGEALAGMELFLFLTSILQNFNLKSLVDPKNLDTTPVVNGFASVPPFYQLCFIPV

Row | SMILES | activity change, negative = inhibition | Potency
23 | Cc1c(Cl)c(=O)oc2cc(O)ccc12 | -16.8% (inactive) | 
24 | CCOc1ccc([N+](=O)[O-])cc1 |  | 16.1 µM (active)
25 | CCCCCCCCOC(=O)c1cc(O)c(O)c(O)c1 |  | 2.24 µM (active)
26 | CC1=C(/C=C/C(C)=C/C=C/C(C)=C\C(=O)O)C(C)(C)CCC1 |  | 40 µM (active)
27 | c1ccc(C[P+](c2ccccc2)(c2ccccc2)c2ccccc2)cc1 | -17.2% (inactive) | 
28 | C=CCc1cc(S(=O)(=O)c2ccc(O)c(CC=C)c2)ccc1O |  | 0.502 µM (active)
29 | Nc1cccnc1N | -7.91% (inactive) | 
30 | c1ccc2cc3c4ccccc4c4ccccc4c3cc2c1 | -18.5% (inactive) | 
31 | O=S(=O)(c1ccc(OCc2ccccc2)cc1)c1ccccc1O |  | 39.9 µM (active)
32 | O=C(Nc1ccccc1)c1cc(Cl)ccc1O |  | 17.8 µM (active)
33 | CN1CCN(CCCN2c3ccccc3Sc3ccc(Cl)cc32)CC1 | 15.6% [at 53 µM] (inactive) | 
34 | c1ccc(-c2ccc(C(c3ccccc3)n3ccnc3)cc2)cc1 (stereo not drawn) |  | 0.219 µM (active)
35 | O=C(NCc1ncc(C(F)(F)F)cc1Cl)c1c(Cl)cccc1Cl | 25.2% (inactive) | 
36 | CC/C(=C(/c1ccc(O)cc1)c1ccc(OCCN(C)C)cc1)c1ccccc1 |  | 37.2 µM (active)
37 | CCCCCCCC/C=C\CCCCCCCC(=O)N(CCO)CCO |  | 14.1 µM (active)
38 | CN[C@H]1CC[C@@H](c2ccc(Cl)c(Cl)c2)c2ccc(S(N)(=O)=O)cc21 |  | 39.9 µM (active)
39 | N#Cc1nc(Cl)c(Cl)c(Cl)c1Cl |  | 79.6 µM (active)
40 | c1ccc(-c2ccccc2-c2ccccc2)cc1 |  | 22.4 µM (active)
41 | CCCCCCCCCC[N+](C)(CCCCCCCCCC)CCC[Si](OC)(OC)OC |  | 35.6 µM (active)
42 | NCc1cccc(C2CCN(C(=O)c3ccc(C#Cc4ccccc4F)o3)CC2)c1 |  | 0.071 µM (active)
43 | CN1CCN(c2ccccc2/C=C2\SCCN(c3ccc(Cl)c(Cl)c3)C2=O)CC1 |  | 10 µM (active)
